Results on eight compounds are retold here after PubChem BioAssay (EPA / NIEHS).

Values joined by “and” are separate entries in the source; they are usually repeats but may differ in a detail not shown here. Equal values may be shown once. Records with an inconclusive call do not appear. The source holds several records for some structures; these can differ, active in one and inactive in another. Active and inactive are the calls of the source. The calls were made as follows, unless noted: active = hit-call score of the fitted dose curve at least 0.9, where 1 is the maximum; inactive = score below 0.9.

Read-out in assay [1]: Interleukin 17F (IL17F), IL17F (gene 112744)
As to the kind of experiment: BSK_BT_xIL17F: BioMAP Diversity Plus: BT Assay for Interleukin 17F (IL17F) Biomarker Activity (AID 2284243). To be noted: primary human B cells with PBMC. The essentials:
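Human B cells co-cultured with PBMC; secreted IL-17F quantified by LumineX xMAP 24 hours after chemical dosing. Activity fitted in the positive direction against DMSO negative control as baseline.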

Read-out in assay [2]: Actin alpha 1 (ACTA1), ACTA1 (gene 58)
As to the kind of experiment: BSK_MyoF_ACTA1: BioMAP Diversity Plus: MyoF Assay for Actin alpha 1 (ACTA1) Biomarker Activity (AID 2284244). Conditions: primary human lung fibroblasts. Summed up: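 Human lung fibroblasts (MyoF system) dosed with test chemical for 24 h; α-SMA measured by ELISA. Gain of signal fitted relative to DMSO negative control as baseline.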

Read-out in assay [3]: Interleukin 2 (IL2), IL2 (gene 3558)
Description: BSK_BT_xIL2: BioMAP Diversity Plus: BT Assay for Interleukin 2 (IL2) Biomarker Activity (AID 2284245). Conditions: primary human B cells with PBMC. Summed up: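 Human B cells co-cultured with PBMC, exposed to test chemical for 24 h. Secreted IL-2 quantified by Luminex xMAP bead immunoassay; activity fitted in the positive direction relative to DMSO vehicle baseline.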

Read-out in assay [4]: Basic fibroblast growth factor (bFGF), FGF2 (gene 2247)
As to the kind of experiment: BSK_MyoF_bFGF: BioMAP Diversity Plus: MyoF Assay for Basic fibroblast growth factor (bFGF) Biomarker Activity (AID 2284246). To be noted: primary human lung fibroblasts. Summed up:
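Human lung fibroblasts were dosed with chemicals and bFGF was quantified by ELISA 24 h later. Activity was fitted in the gain-of-signal direction relative to DMSO as negative control and baseline. Parallel SRB total-protein staining tracked overt cytotoxicity.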

Read-out in assay [5]: Collagen IV, COL4A1 (gene 1282)
Description: BSK_MyoF_CollagenIV: BioMAP Diversity Plus: MyoF Assay for Collagen IV Biomarker Activity (AID 2284247). To be noted: primary human lung fibroblasts. The essentials:
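Primary human lung fibroblasts were exposed to test chemicals and sampled 24 h after dosing. Collagen IV levels were measured by ELISA and fitted in the positive direction against DMSO as negative control and baseline.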

Read-out in assay [6]: Plasminogen activator inhibitor-1 (PAI1), SERPINE1 (gene 5054)
Description: BSK_MyoF_PAI1: BioMAP Diversity Plus: MyoF Assay for Plasminogen activator inhibitor-1 (PAI1) Biomarker Activity (AID 2284256).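 As to outcome: PAI-1 protein level measured by ELISA in fibroblast cultures; PAI-1 read 24 h after compound addition.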 Conditions: primary human lung fibroblasts. Summed up:
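Human lung fibroblasts (MyoF system) were exposed to test chemicals for 24 h, then PAI-1 was quantified by ELISA. Activity was fitted in the positive (signal-gain) direction relative to DMSO vehicle as baseline.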

Read-out in assay [7]: Interleukin-8 (IL8), CXCL8 (gene 3576)
Description: BSK_MyoF_IL8: BioMAP Diversity Plus: MyoF Assay for Interleukin-8 (IL8) Biomarker Activity (AID 2284261). To be noted: primary human lung fibroblasts. Summed up: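 IL-8 quantified by ELISA after 24 h compound exposure of primary human lung fibroblasts. SRB staining of parallel cultures flagged cytotoxicity; DMSO served as baseline.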

Read-out in a further assay: Decorin, DCN (gene 1634)
Description: BSK_MyoF_Decorin: BioMAP Diversity Plus: MyoF Assay for Decorin Biomarker Activity (AID 2284265). To be noted: primary human lung fibroblasts. Summed up: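 Decorin protein was quantified by ELISA 24 h after chemical addition to primary human lung fibroblasts and analysed as increase over DMSO. Cytotoxicity was tracked in parallel cultures by SRB total-protein staining read at 560 nm.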

Read-out in assay [8]: Vascular cell adhesion molecule 1 (VCAM1), VCAM1 (gene 7412)
Description: BSK_BF4T_VCAM1: BioMAP Diversity Plus: BF4T Assay for Vascular cell adhesion molecule 1 (VCAM1) Biomarker Activity (AID 2284249). To be noted: primary human bronchial epithelial cells with fibroblasts. Summed up: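 Human bronchial epithelial cell and dermal fibroblast co-culture exposed 24 h. VCAM-1 measured by ELISA; parallel SRB total-protein staining for cytotoxicity. Fitted in positive direction relative to DMSO.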

Read-out in assay [9]: Collagen I, COL1A1 (gene 1277)
As to the kind of experiment: BSK_hDFCGF_CollagenI: BioMAP Diversity Plus: hDFCGF Assay for Collagen I Biomarker Activity (AID 2284250). To be noted: primary human foreskin fibroblasts. Summed up: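 Primary human foreskin fibroblasts (hDFCGF system) exposed to chemical for 24 h; Collagen I measured by ELISA. Activity fitted in the positive direction relative to DMSO baseline, with SRB total-protein staining in parallel cultures for overt cytotoxicity.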

Read-out in assay [10]: Monocyte Chemoattractant Protein-1 (MCP1), CCL2 (gene 6347)
Description: BSK_IMphg_MCP1: BioMAP Diversity Plus: IMphg Assay for Monocyte Chemoattractant Protein-1 (MCP1) Biomarker Activity (AID 2284253). Conditions: primary human endothelial cells with macrophages. The essentials: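 Human venular endothelial cells co-cultured with macrophages; MCP-1 measured by ELISA 24 hours post-dose and fitted against DMSO. Cytotoxicity monitored by SRB total-protein staining in parallel cultures.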

Read-out in assay [11]: Macrophage Inflammatory Protein-1 Alpha (MIP1a), CCL3 (gene 6348)
Description: BSK_IMphg_MIP1a: BioMAP Diversity Plus: IMphg Assay for Macrophage Inflammatory Protein-1 Alpha (MIP1a) Biomarker Activity (AID 2284255). To be noted: primary human endothelial cells with macrophages. The essentials: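 Co-culture of human venular endothelial cells and macrophages exposed to compounds for 24 h; MIP-1a measured by ELISA relative to DMSO. Cytotoxicity assessed in parallel cultures by sulforhodamine B total-protein staining at 560 nm.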

Read-out in a further assay: CD69, CD69 (gene 969)
As to the kind of experiment: BSK_IMphg_CD69: BioMAP Diversity Plus: IMphg Assay for CD69 Biomarker Activity (AID 2284257). To be noted: primary human endothelial cells with macrophages. The essentials:
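Human venular endothelial cells co-cultured with macrophages; CD69 quantified by ELISA 24 h after compound addition. Activity fitted in the positive direction relative to DMSO baseline; cytotoxicity tracked in parallel cultures via SRB total-protein staining.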

Read-out in assay [12]: Eotaxin 3, CCL26 (gene 10344)
As to the kind of experiment: BSK_BF4T_Eotaxin3: BioMAP Diversity Plus: BF4T Assay for Eotaxin 3 Biomarker Activity (AID 2284258). Conditions: primary human bronchial epithelial cells with fibroblasts. Summed up:
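Co-culture of human bronchial epithelial cells and dermal fibroblasts, exposed to chemicals for 24 h versus DMSO. Eotaxin-3 quantified by ELISA; cytotoxicity checked in parallel cultures by sulforhodamine B total-protein staining.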

Read-out in assay [13]: Monocyte Chemoattractant Protein-1 (MCP1), CCL2 (gene 6347)
As to the kind of experiment: BSK_BF4T_MCP1: BioMAP Diversity Plus: BF4T Assay for Monocyte Chemoattractant Protein-1 (MCP1) Biomarker Activity (AID 2284259). To be noted: primary human bronchial epithelial cells with fibroblasts. Summed up:
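Co-culture of bronchial epithelial cells and dermal fibroblasts dosed with chemical; MCP-1 measured by ELISA 24 h later. Activity fitted in positive direction versus DMSO; cytotoxicity checked by SRB staining in parallel cultures.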

Read-out in assay [14]: Intercellular Adhesion Molecule 1 (ICAM1), ICAM1 (gene 3383)
As to the kind of experiment: BSK_BF4T_ICAM1: BioMAP Diversity Plus: BF4T Assay for Intercellular Adhesion Molecule 1 (ICAM1) Biomarker Activity (AID 2284260). To be noted: primary human bronchial epithelial cells with fibroblasts. Summed up:
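Co-culture of human bronchial epithelial cells and dermal fibroblasts exposed 24 h to chemical; cell-surface ICAM-1 quantified by ELISA. Parallel SRB total-protein staining assessed cytotoxicity; activity fitted relative to DMSO.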

Read-out in the next assay: CD90, THY1 (gene 7070)
As to the kind of experiment: BSK_BF4T_CD90: BioMAP Diversity Plus: BF4T Assay for CD90 Biomarker Activity (AID 2284262). To be noted: primary human bronchial epithelial cells with fibroblasts. The essentials: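 Co-culture of human bronchial epithelial cells and dermal fibroblasts, 24 h compound exposure. Cell-surface CD90 measured by ELISA relative to DMSO; parallel SRB total-protein staining for cytotoxicity.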

Read-out in assay [15]: Interleukin-8 (IL8), CXCL8 (gene 3576)
As to the kind of experiment: BSK_BF4T_IL8: BioMAP Diversity Plus: BF4T Assay for Interleukin-8 (IL8) Biomarker Activity (AID 2284263). To be noted: primary human bronchial epithelial cells with fibroblasts. The essentials:
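Human bronchial epithelial cells with dermal fibroblasts co-culture; IL-8 measured by ELISA 24 hours after dosing, fitted vs DMSO. Cytotoxicity tracked in parallel cultures by SRB total-protein staining.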

Read-out in assay [16]: Interleukin-1 alpha (IL1a), IL1A (gene 3552)
Description: BSK_BF4T_IL1a: BioMAP Diversity Plus: BF4T Assay for Interleukin-1 alpha (IL1a) Biomarker Activity (AID 2284264). To be noted: primary human bronchial epithelial cells with fibroblasts. Summed up: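 Human bronchial epithelial cells co-cultured with dermal fibroblasts, dosed and read at 24 h. Secreted/surface IL-1α quantified by ELISA; gain-of-signal fitted relative to DMSO baseline. Parallel SRB total-protein staining tracked cytotoxicity.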

Assay [17] can be described thus: CCTE_Mundy_HCI_Cortical_Synap_Neur_Matur_NeuronCount: CCTE's Synaptogenesis and Neurite Maturation Assay in rat cortical cells for Neuron Count, Mundy Lab (AID 2284242; active = hit-call score of the fitted dose curve at least 0.9, where 1 is the maximum). Summed up: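 Rat primary cortical cells received AraC at DIV 5 to arrest glia, then were dosed with chemicals at DIV 7 through DIV 12. Fixed cells were stained for nuclei, MAP2 and synaptophysin, and neurons were counted by high-content imaging relative to DMSO.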

One may read the AC50 as the midpoint of the concentration-response curve, whichever way the signal moves. In the case of `CC(=O)CCC=C(C)CCC=C(C)C`, the result in assay [1], in assay [2], in [3], in assay [4], in assay [5] and in assay [7] was inactive. The result in the assay with Decorin, DCN (gene 1634) was inactive. In [6], the concentration at half-maximal activity (AC50) was 16 nM (active).

`CC1(C)[C@H](C=C(Cl)Cl)[C@H]1C(=O)OCc1cccc(Oc2ccccc2)c1`: the outcome in assay [1], in [2], in assay [3], in [4], in [5] and in [6] was inactive. Also, the outcome in assay [7] is “inactive”; in the assay with Decorin, DCN (gene 1634) it was “inactive”.

For `C=C1CC/C=C(\C)CC[C@@H]2[C@@H]1CC2(C)C`, the outcome in assay [1], in [3] and in assay [7] was inactive. For the same compound, the AC50 in [2] is 14900 nM (active); in assay [4], 34700 nM (active); in [5], 23800 nM (active); in assay [6] it was 20000 nM (active); with Decorin, DCN (gene 1634) it was 31000 nM (active).

On to `O=C(O)C(F)(F)C(F)(F)C(F)(F)C(F)(F)C(F)(F)C(F)(F)C(F)(F)C(F)F`, for which the outcome in [1], in assay [2], in [3], in assay [4], in [5] and in [8] was inactive. The outcome in [9] was “inactive”; in [10], “inactive”; in assay [11], “inactive”; in [6] it was “inactive”; with CD69, CD69 (gene 969) it was “inactive”; in assay [7], “inactive”. Also, the outcome is “inactive” with CD90, THY1 (gene 7070); “inactive” in assay [15]; “inactive” in assay [16]; “inactive” in the assay with Decorin, DCN (gene 1634). Besides, the AC50 in assay [8] is 2300 nM (active); with CD69, CD69 (gene 969), 257 nM (active); in assay [12], 4.86 µM (active) and 2.55 µM (active); in [13], 2.81 µM (active) and 1.53 µM (active); in [14], 2.59 µM (active) and 3.49 µM (active); with Decorin, DCN (gene 1634), 22500 nM (active).

In the case of `CC(C)(C)c1cccc(O)c1`, the result in assay [1], in assay [2], in [3], in assay [4], in assay [5] and in assay [6] was inactive. For the same compound, the outcome in assay [7] is “inactive”; with Decorin, DCN (gene 1634) it was “inactive”.

For the compound `O=S1(=O)CC(Cl)(Cl)C(Cl)(Cl)C1`, the half-maximal activity concentration (AC50) in assay [1] was 515 nM (active); in assay [2] it was 1130 nM (active); in assay [3], 703 nM (active); in [4] it was 2060 nM (active); in assay [5] it was 1850 nM (active); in [6], 2620 nM (active). Moreover, the outcome in [7] was “inactive”; in the assay with Decorin, DCN (gene 1634), “inactive”.

Turning to `N[C@@H](CCC(=O)O)C(=O)O`, the call in assay [17] was inactive.

As for `C=C(F)C(=O)OC(C(F)(F)F)C(F)(F)F`, the outcome in assay [1], in assay [2], in [3], in assay [4], in assay [5] and in assay [8] was inactive. For the same compound, the outcome was “inactive” in [9]; “inactive” in [10]; “inactive” in assay [11]; “inactive” in assay [6]; “inactive” with CD69, CD69 (gene 969); “inactive” in assay [12]. For the same compound, the outcome is “inactive” in [13]; “inactive” in assay [14]; “inactive” in assay [7]; “inactive” in the assay with CD90, THY1 (gene 7070); “inactive” in assay [15]; “inactive” in [16]. Further, the outcome in the assay with Decorin, DCN (gene 1634) was inactive. In assay [13], the AC50 was 47.3 µM (active).
